Structures can show the parent of a compound that is named as a salt. ± gives the standard deviation of the averaged measurements. Whole data set: some 1,100 compounds, median “day of extracellular matrix detachment from plate” near 16, cut for the lowest 2% near 10. What follows is part of a selection rich in the lowest values, with near analogues and random picks from the rest.
System: RDEB dermal fibroblasts EB71
Assay: day of extracellular matrix detachment from plate (days); higher = delayed detachment (less fibrotic matrix)
Settings: compound concentration: 10 uM

SMILES	day of extracellular matrix detachment from plate
C#C[C@]1(O)CC[C@H]2[C@@H]3CCC4=CC(=O)CC[C@@H]4[C@H]3C(=C)C[C@@]21CC [Etonogestrel]	20
CC(C)Oc1ccc(-c2nc(-c3cccc4c3CC[C@@H]4NCCO)no2)cc1C#N [Ozanimod (RPC1063)]	16.3 ± 1.1
Cc1cccc(Nc2ccncc2S(=O)(=O)NC(=O)NC(C)C)c1 [Torsemide]	15.7 ± 6.3
CN1CCN2c3ccccc3Cc3ccccc3C2C1 (stereo not given) [Mianserin HCl]	9.67 ± 1.1
CN1CCN2c3ncccc3Cc3ccccc3C2C1 (stereo not given) [Mirtazapine]	12
NC1=NCC2c3ccccc3Cc3ccccc3N12 (stereo not given) [Epinastine HCl]	13
C=C[C@]1(C)C[C@@H](OC(=O)CSC(C)(C)CNC(=O)[C@H](N)C(C)C)[C@]2(C)[C@H](C)CC[C@]3(CCC(=O)[C@H]32)[C@@H](C)[C@@H]1O [Valnemulin HCl]	19
C[C@]12CC[C@@H]3c4ccc(O)cc4CC[C@H]3[C@@H]1CC[C@@H]2OC(=O)CCC1CCCC1 [Estradiol Cypionate]	13
C[C@@H]1COC(Nc2ccc3ncnc(Nc4ccc(OCc5nccs5)c(Cl)c4)c3c2)=N1 [Varlitinib]	31
C[C@H](CCC(=O)O)[C@H]1CC[C@H]2[C@@H]3[C@H](O)C[C@@H]4C[C@H](O)CC[C@]4(C)[C@H]3CC[C@]12C [Chenodeoxycholic Acid]	15.7 ± 6.3
C[C@H](CCC(=O)O)[C@H]1CC[C@H]2[C@@H]3CC[C@@H]4C[C@H](O)CC[C@]4(C)[C@H]3CC[C@]12C [Lithocholic acid]	15.3 ± 2.3
C[C@H](CCC(=O)O)[C@H]1CC[C@H]2[C@@H]3[C@@H](O)C[C@@H]4C[C@H](O)CC[C@]4(C)[C@H]3CC[C@]12C [Ursodiol]	10.3 ± 1.1
CO[C@H]1/C=C/O[C@@]2(C)Oc3c(C)c(O)c4c(O)c(c(/C=N/N5CCN(C6CCCC6)CC5)c(O)c4c3C2=O)NC(=O)/C(C)=C\C=C\[C@H](C)[C@H](O)[C@@H](C)[C@@H](O)[C@@H](C)[C@H](OC(C)=O)[C@@H]1C [Rifapentine]	12
C[C@@H]1CC(=O)NN=C1c1ccc(NN=C(C#N)C#N)cc1 [Levosimendan]	19.3 ± 6.3
CC[C@@H](CO)NCCN[C@@H](CC)CO [Ethambutol HCl]	15.3 ± 2.3
Cc1c(C)c2c(c(C)c1O)CC[C@@](C)(CCC[C@H](C)CCC[C@H](C)CCCC(C)C)O2 [Vitamin E]	17.3 ± 2.5
CCOc1ccccc1OC(c1ccccc1)C1CNCCO1 (stereo not given) [Reboxetine mesylate]	18
N[C@@H](CC(=O)N1CCn2c(nnc2C(F)(F)F)C1)Cc1cc(F)c(F)cc1F [Sitagliptin phosphate monohydrate]	18
C#C[C@]1(O)CC[C@H]2[C@@H]3CCc4cc(OC)ccc4[C@H]3CC[C@@]21C [Mestranol]	10 ± 1.7
C#C[C@]1(O)CC[C@H]2[C@@H]3CCC4=CC(=O)CC[C@@H]4[C@H]3CC[C@@]21C [Norethindrone]	19
C#C[C@]1(O)CC[C@H]2[C@@H]3CCc4cc(O)ccc4[C@H]3CC[C@@]21C [Ethinyl Estradiol]	14
CCC(C)(C)c1ccc(CC(C)CN2C[C@@H](C)O[C@@H](C)C2)cc1 (stereo not given in full) [Amorolfine HCl]	12
Cc1cc(/C=C/C#N)cc(C)c1Nc1ccnc(Nc2ccc(C#N)cc2)n1 [Rilpivirine]	27
O[C@H]1[C@H](O)[C@@H](O)[C@H](O)[C@@H](O)[C@H]1O [i-Inositol]	13
CS(=O)(=O)c1ccc(C(=O)Nc2ccc(Cl)c(-c3ccccn3)c2)c(Cl)c1 [Vismodegib (GDC-0449)]	14.3 ± 1.1

SMILES	day of extracellular matrix detachment from plate
COc1cccc(-c2ccc(NC(=O)C3=C(C(=O)O)CCC3)c(F)c2)c1 [Vidofludimus]	16.3 ± 1.1
CCOc1cc([C@@H](CS(C)(=O)=O)N2C(=O)c3cccc(NC(C)=O)c3C2=O)ccc1OC	12.7 ± 2.9
O=C1CC[C@@H](C(=O)N2CSC[C@H]2C(=O)O)N1 [Pidotimod]	15.3 ± 2.3
CNC[C@@H](O)c1ccc(O)c(O)c1 [L-Adrenaline]	10 ± 1.7
CC(C)NCC(O)c1ccc(O)c(O)c1 (stereo not given) [Isoprenaline HCl]	11 ± 1.7
CNC[C@H](O)c1cccc(O)c1 [Phenylephrine HCl]	12
CNC[C@H](O)c1ccc(O)c(O)c1 [Epinephrine HCl]	16.3 ± 4
CC(C)(C)NCC(O)c1ccc(O)c(CO)c1 (stereo not given) [Salbutamol Sulfate]	19
NC[C@H](O)c1ccc(O)c(O)c1 [Noradrenaline bitartrate monohydrate]	16.7 ± 2.3
CNC[C@H](O)c1ccc(O)c(O)c1 [Epinephrine Bitartrate]	9
O=C(/C=C/C=C/c1ccc2c(c1)OCO2)N1CCCCC1 [Piperine]	11 ± 1.7
Cc1ccsc1C(=CCCN1CCC[C@@H](C(=O)O)C1)c1sccc1C [Tiagabine]	17
Cc1ccsc1C(=CCCN1CCC[C@@H](C(=O)O)C1)c1sccc1C [Tiagabine hydrochloride]	17.2 ± 2
Cc1c(-c2ccnn2C)cc(C(=O)NCc2ccc(S(C)(=O)=O)cn2)c(=O)n1-c1cccc(C(F)(F)F)c1 [Alvelestat (AZD9668)]	13.7 ± 1.1
CCCNS(=O)(=O)Nc1ncnc(OCCOc2ncc(Br)cn2)c1-c1ccc(Br)cc1 [Macitentan]	9.67 ± 1.1
O=C(O)c1cc(=O)c2ccccc2o1 [Chromocarb]	13
OCC(O)CN1CCN(c2ccccc2)CC1 (stereo not given) [Dropropizine]	15
C=C1CC[C@H](O)C/C1=C/C=C1\CCC[C@]2(C)[C@@H]([C@H](C)/C=C/[C@H](C)C(C)C)CC[C@@H]12 [Vitamin D2]	18
CC(=O)/N=c1/sc(S(N)(=O)=O)nn1C [Methazolamide]	18
O=C1C(O)=C([C@H]2CC[C@H](c3ccc(Cl)cc3)CC2)C(=O)c2ccccc21 [Atovaquone]	18
CC[C@H](Nc1ncnc2[nH]cnc12)c1nc2cccc(F)c2c(=O)n1-c1ccccc1 [CAL-101 (Idelalisib, GS-1101)]	22.3 ± 1.1
O=C([O-])C(O)[C@H](O)[C@@H](O)[C@H](O)[C@H](O)CO.O=C([O-])C(O)[C@H](O)[C@@H](O)[C@H](O)[C@H](O)CO.[Ca+2] (stereo not given in full) [Calcium Gluceptate]	18
S=c1[nH]cnc2nc[nH]c12 [Mercaptopurine (6-MP)]	15 ± 1.7
O=c1[nH]c(=O)n([C@H]2C[C@H](O)[C@@H](CO)O2)cc1I [Idoxuridine]	23
COc1cc(OC)c(C(=O)CCCN2CCCC2)c(OC)c1 [Buflomedil HCl]	20 ± 1.7

From the supplement of paper PMC11018630
